The full ranking holds about 110,000 compounds; the median of “z-score” is about -0.1, and the highest 2% start at about 2. The sample as a whole holds a higher share of the highest values than the screen did. Activity calls are given as the source filed them.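 Rule for the calls: active = z-score in the third read window above 3 or below -3; inactive = the rest.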

The target of this assay is Metabotropic glutamate receptor 8 (Rattus norvegicus) (UniProt P70579). Nature of the assay: mGluR8 Gi/Go-coupled signaling modulation – cell-based, rat, thallium flux, HTS, primary screen (AID 488969). The conditions noted are these: HEK293 rat mGluR8, GIRK (G protein-gated inwardly rectifying potassium channel) thallium flux, FluoZin2; at 10 µM; stronger effect = higher value; submaximal glutamate (EC20) added with thallium.
Chain of Metabotropic glutamate receptor 8 (Rattus norvegicus) (P70579 whole entry, looked up): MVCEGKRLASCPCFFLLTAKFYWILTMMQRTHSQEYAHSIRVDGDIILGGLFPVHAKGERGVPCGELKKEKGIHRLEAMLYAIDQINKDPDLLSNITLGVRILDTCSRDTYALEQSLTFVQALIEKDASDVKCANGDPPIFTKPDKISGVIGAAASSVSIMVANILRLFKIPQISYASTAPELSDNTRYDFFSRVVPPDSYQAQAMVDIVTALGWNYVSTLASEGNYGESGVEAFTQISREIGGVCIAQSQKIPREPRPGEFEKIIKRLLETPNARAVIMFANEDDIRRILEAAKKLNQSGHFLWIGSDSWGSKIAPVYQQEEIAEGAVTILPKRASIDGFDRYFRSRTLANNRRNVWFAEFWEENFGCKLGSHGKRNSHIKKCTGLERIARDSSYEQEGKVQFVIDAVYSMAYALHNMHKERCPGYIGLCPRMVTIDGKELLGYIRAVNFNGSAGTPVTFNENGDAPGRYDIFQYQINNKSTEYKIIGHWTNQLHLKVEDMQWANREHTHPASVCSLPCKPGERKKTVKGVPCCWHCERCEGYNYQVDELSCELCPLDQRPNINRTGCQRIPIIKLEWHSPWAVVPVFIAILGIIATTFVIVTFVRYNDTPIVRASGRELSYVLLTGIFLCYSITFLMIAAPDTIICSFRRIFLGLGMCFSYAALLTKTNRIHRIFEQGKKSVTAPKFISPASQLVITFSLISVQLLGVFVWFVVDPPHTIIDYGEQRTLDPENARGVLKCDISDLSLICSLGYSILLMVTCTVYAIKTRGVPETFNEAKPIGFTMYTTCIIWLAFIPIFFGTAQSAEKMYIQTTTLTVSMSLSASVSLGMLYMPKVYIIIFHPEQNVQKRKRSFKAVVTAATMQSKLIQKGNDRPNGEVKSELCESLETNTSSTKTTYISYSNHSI
`O=c1c2oc3ccccc3c2[nH]c(=S)n1-c1ccccc1` gave a z-score of 0.645.

Turning to `COc1ccc(NC(=S)NC(NC(=O)/C=C/c2ccccc2)C(Cl)(Cl)Cl)cc1` (stereo not drawn), the z-score is 1.83.

Compound `Cc1ccc(NC(=O)COC(=O)/C=C/c2ccco2)cc1S(=O)(=O)N(C)C` displayed a z-score of 1.23.

`CCOC(=O)Cn1c(=N)n(CCOc2ccc3ccccc3c2)c2ccccc21`: the z-score is 1.25.

On to `Cc1[nH]n(-c2cccc3ccccc23)c(=O)c1/C=N/c1sc2c(c1C#N)CCC2`, for which the z-score was 8.05 (active).

As for `CS(=O)(=O)C1=NSC2=NC(=O)/C(=C\c3cccn3-c3ccc(Cl)cc3)C(=N)N21`, the z-score was -0.377.

`CCN(/C=N/c1sc2c(c1C#N)CCCCC2)CC` had a z-score of -0.292.

In turn, `CN(C)c1cccc(C(=O)Nc2ccc(N3CCOCC3)cc2)c1` gave a z-score of -0.0628.

`Cc1cc2cc(C(c3nnnn3C(C)(C)C)N(Cc3ccco3)CC3CCCO3)c(=O)[nH]c2cc1C` (stereo not drawn) had a z-score of -0.208.

Turning to `O=C1CC(c2ccc3c(c2)OCO3)c2cc3c(cc2N1)OCCO3` (stereo not drawn), the z-score was found to be 0.0815.

For `O=C(Cc1ccc([N+](=O)[O-])cc1)Nc1nnc(C2CC2)s1`, the z-score is 1.17.

The compound `CCOc1ccc(NC(=O)CCC(=O)N/N=C/c2ccc([N+](=O)[O-])s2)cc1` had a z-score of 2.1.

`CC1(C)Cc2nc3sc4c(OCc5ccccc5)ncnc4c3cc2CO1` displayed a z-score of -0.0531.

With `COc1nc(-c2ccccc2)cc(-c2ccccc2)n1`, the z-score is 2.45.

For `Cc1ccc(-n2nc(CN3CCOCC3)c(-c3ccccc3)c2N)c(C)c1`, the z-score is -0.0359.

Compound `Cc1cc(C(=O)CSc2nnc(-c3cccnc3)n2-c2ccccc2)c(C)n1CC1CCCO1` (stereo not drawn) came in with a z-score of -0.185.

Compound `S=c1[nH]cc(-c2ccccc2)n1-c1cccc(Cl)c1` yielded a z-score of 2.94.

In the case of `CCCCOC(=O)c1ccc(NC(=O)c2ccoc2C)cc1`, the z-score was -0.0292.

Turning to `COc1ccccc1C(c1nnnn1CCc1ccccc1)N1CCN(c2ccccc2)CC1` (stereo not drawn), the z-score turned out to be -0.00308.

In turn, `COc1ccc2c(c1)c(N=O)c(O)n2C` registered a z-score of -0.55.

Take `Cc1ccc(NC(=O)NNC(=O)c2cccs2)cc1`: the z-score is 0.53.

For `CCCCn1c(CN2CCN(c3ccc(F)cc3)CC2)nc2c1c(=O)n(C)c(=O)n2C`, the z-score is -0.751.

`Cc1cccc(-n2c(-c3csc4ccccc34)n[nH]c2=S)c1` displayed a z-score of 2.62.

On to `CCCN(CC1CC1)C(=O)COC(=O)c1[nH]c(C)c(C(=O)OCC)c1C`, for which the z-score was -0.372.

Turning to `CCC(=O)NC(=S)Nc1ccc(Cl)cn1`, the z-score stood at 0.168.

The compound `Cc1nc2ccc(F)cc2cc1C(=O)NCc1ccco1` gave a z-score of -0.0284.

The compound `CCOc1ccccc1-c1nc(-c2ccncc2)no1` showed a z-score of 0.0712.

Turning to `Cc1ccc(C)c(Nc2nc3nonc3nc2N2CCOCC2)c1`, the z-score turned out to be 0.382.

`CCOC(=O)C=Nc1c(N)n(C)c(=O)n(C)c1=O` yielded a z-score of 2.44.

The compound `O=[N+]([O-])c1ccc(-c2csc(N3CCc4ccccc4C3)n2)cc1` gave a z-score of -0.0911.

`COc1cc(C)c(S(=O)(=O)N2CCOCC2)cc1C(C)C` returned a z-score of 0.397.

In turn, `COc1cc(-c2nc(-c3ccc(Br)o3)no2)cc(OC)c1OC` came in with a z-score of -0.294.

Take `COC(=O)NNC(=O)c1ccc(Cl)cc1Cl`: the z-score is -0.27.

In the case of `CCCC1Cc2nc(N3CCCCC3)c(C#N)cc2CO1` (stereo not drawn), the z-score is 0.443.

Regarding `Cc1ccccc1C(=O)Nc1nc(=S)ss1`, the z-score stood at 2.56.

Turning to `Cc1nnn(C23CC4CC(CC(C4)C2)C3)n1`, the z-score came to -0.708.

As to `O=C(NC(=S)Nc1ccc(Oc2ccccc2)cc1)c1ccc(Cl)cc1`, the z-score was 1.23.

`CC1CCCC(C)N1C(=O)CSc1nnc(NC(=O)Cc2cccs2)s1` (stereo not drawn): the z-score was -1.05.

`Cc1ccc(C)c(-n2c(SCC(N)=O)nnc2-c2ccccn2)c1` had a z-score of -0.142.

In the case of `C/C(=N\NS(=O)(=O)c1ccc(C)cc1)c1ccc(Br)s1`, the z-score was -0.207.

Turning to `CC(C)CN(/C=N/c1sc2c(c1C#N)CCCCC2)CC(C)C`, the z-score was 2.9.

`Cc1c(Cl)cccc1-c1ccc(/C=N/n2cnnc2)o1` yielded a z-score of -0.29.

In the case of `CN1CCN(/C=C2\SC(=S)NC2=O)CC1`, the z-score is -0.54.

In the case of `O=C(/C=C/Nc1ccccc1)c1ccccc1`, the z-score is 0.219.

As to `Cc1ccccc1-n1c(O)c(/C=N/N2CCCCC2c2cccnc2)c(=O)[nH]c1=O` (stereo not drawn), the z-score is -0.187.

The compound `Cn1c(=O)c(-c2ccccc2)nc2ccccc21` gave a z-score of -0.27.

In turn, `CCC(=O)Nc1cccc(NC(=S)NC(=O)Cc2ccccc2)c1` returned a z-score of -0.281.

As to `CC(=O)Nc1c(OC(C)=O)ccc2c(C)cc(=O)oc12`, the z-score is -0.24.

Compound `COC(=O)c1ccccc1NC(=S)NC(=O)CC(C)C` returned a z-score of 0.252.

`O=c1c2c3c(sc2nc2n1CCCC2)CCCC3`: the z-score was determined as -0.196.

For `Cc1cccnc1NC(=S)NC(=O)c1cncc(Br)c1`, the z-score was -0.14.

The compound `O=C(NC(=S)NCc1ccc2c(c1)OCO2)c1ccccc1` had a z-score of 1.1.

As for `C=CCNC(=S)Nc1nc2c(cc1C(=O)OCC)CCCC2`, the z-score was 7.76 (active).

`O=C1c2ccccc2NC(c2ccco2)N1O` (stereo not drawn) gave a z-score of -0.422.

As for `N#Cc1cccc(NC(=O)Nc2cccs2)c1`, the z-score stood at 2.55.

For the compound `CN(C(=O)c1ccccn1)c1nnc(-c2cnccn2)s1`, the z-score is -0.729.

The compound `COC(=O)c1cnn(-c2cc(Oc3cccc(C)c3)ncn2)c1N` returned a z-score of 0.309.

Consider `CC(=O)c1nc(N2C(=O)CC(Cc3cc(C)cc(C)c3)C2=O)sc1C` (stereo not drawn), for which the z-score was determined as 2.19.

Turning to `CCOC(=O)N1CCN(C(=O)CN(c2cc(C(F)(F)F)ccc2Cl)S(C)(=O)=O)CC1`, the z-score is 0.421.

Regarding `O=c1c2cc(Cl)ccc2[nH]c(=S)n1Cc1cccs1`, the z-score is 4.2 (active).

Consider `CCOc1cccc(CNCCO)c1OCc1ccc(Cl)cc1Cl`, for which the z-score is 0.93.

In turn, `COc1cccc(C(=O)/C=C/c2ccc(SC)cc2)c1` displayed a z-score of 0.0506.

Take `CS(=O)(=O)N(CC(=O)NCCSc1ccccc1)c1ccc2c(c1)OCO2`: the z-score was 1.46.

Compound `O=C(CN1CCN(c2ccccc2)CC1)Nc1ccc(-n2cnnn2)cc1` yielded a z-score of 0.659.

Turning to `CC(=O)NC(=S)Nc1ccc(NC(=O)COc2ccc(Cl)cc2Cl)cc1`, the z-score was -0.0173.

Consider `CCOc1ccc(-c2cc(C)n3nc(C(N)=O)cc3n2)cc1`, for which the z-score was 5.02 (active).

`Cc1noc(C)c1C(=O)OC(C(=O)NC1CCCC1)c1ccc(F)cc1` (stereo not drawn): the z-score was 0.659.

The compound `CC(C)NCCCOc1ccc(C(C)(C)c2ccccc2)cc1` registered a z-score of 0.192.

`COC(=O)c1cc2nc(-c3ccccc3)cc(C)n2n1` had a z-score of 0.0407.

For the compound `COc1cc(/C=C2\SC(=S)N(CC(=O)Nc3ccccn3)C2=O)cc(OC)c1OC`, the z-score was -0.0617.

Take `CN(C(=O)COC(=O)CNC(=O)c1sc2ccccc2c1Cl)c1ccccc1`: the z-score was -0.854.

For `O=C(COc1cccc2cccnc12)N1CCc2ccccc2C1`, the z-score was 0.452.

Compound `Cc1cccc(C)c1OCC(O)CN1CCC(CN2C(=O)c3cccc4cccc(c34)C2=O)CC1` (stereo not drawn) registered a z-score of 2.99.

`c1ccc(CNn2c(N3CCOCC3)nc3ccccc32)cc1` returned a z-score of 0.241.

In turn, `CC(=O)C1=C(c2ccccc2)OC(N)=C(C#N)C1c1ccc(O)cc1` (stereo not drawn) registered a z-score of -0.487.

`O=C(O)/C=C/c1cn(-c2ncc(C(F)(F)F)cc2Cl)c2ccccc12` returned a z-score of -0.0759.

The compound `Cc1ccc(N2C(=O)C(Cl)=C(N3CCOCC3)C2=O)cc1Cl` showed a z-score of -0.0801.

As for `O=C1CC(SCc2nc3ccccc3[nH]2)C(=O)N1c1ccc(F)cc1` (stereo not drawn), the z-score was 0.0187.

In turn, `COc1ccc(C(=O)NC(=S)N2CC(C)OC(C)C2)cc1` (stereo not drawn) came in with a z-score of 0.0339.

Consider `CCN1CCCC1CNC(=O)C(=O)Nc1ccc(OC)cc1` (stereo not drawn), for which the z-score is 0.521.

Consider `O=c1c(CN2CCN(Cc3ccccc3)CC2)coc2ccc(Cl)cc12`, for which the z-score is -0.714.

Compound `C(=C\c1ccccc1)/CSc1nnc(-c2ccccc2)n1Cc1ccco1` displayed a z-score of -0.701.

In the case of `Cc1cnc(NC(=O)COc2ccccc2Cl)s1`, the z-score was 3.06 (active).

In turn, `Cc1ccc(F)c(NC(=O)C2CCCCC2C(=O)O)c1` (stereo not drawn) displayed a z-score of 1.59.

With `O=C(OCC#CCSc1nnc(-c2ccncc2)o1)c1sc2ccccc2c1Cl`, the z-score is 2.87.

For `COc1cccc(-c2nnc(SCc3nc4ccccc4s3)n2C)c1`, the z-score was found to be -0.34.

Compound `CC1CCCC(C)N1CCCNC(=O)c1cc2c(=O)n(C)c3ccccc3c2n1C` (stereo not drawn) registered a z-score of 2.79.

The compound `COc1cccc(NC(=O)c2ccc(-n3cccn3)nc2)c1` registered a z-score of 0.109.

The compound `CCn1c(=S)[nH]c2ccccc21` registered a z-score of 0.63.

For the compound `COC(=O)[C@H](CCSC)NC(=O)N1CCC(C)CC1`, the z-score amounted to 0.07.

In the case of `NS(=O)(=O)c1ccc(S(=O)(=O)N2CCCC2)cc1`, the z-score was 3.11 (active).

The compound `Cc1cc(/C([O-])=C(/C(=S)Nc2ccc(F)cc2)[n+]2ccccc2)c(C)n1-c1ccc(F)cc1` had a z-score of -0.454.

As to `S=C(NCCSCc1ccc(Cl)cc1Cl)Nc1ccccc1`, the z-score was -0.181.

Compound `COc1cc(OC)c(OC)cc1CN(C)C(c1ccccc1)c1nnnn1-c1ccccc1C` (stereo not drawn) had a z-score of 0.0196.

In turn, `CCN1C(=O)c2ccc(C(=O)NCc3ccccc3)cc2C1=O` registered a z-score of -0.278.

Compound `COc1cccc(N2CCN(CC(=O)C34CC5CC(CC(C5)C3)C4)CC2)c1` registered a z-score of 0.0526.

Compound `O=c1cc(CSc2nnc(-c3ccccc3)o2)c2ccccc2[nH]1` yielded a z-score of 0.487.

In turn, `CCN1CCN(CCCCSc2ccccc2)CC1` yielded a z-score of -0.152.

For `COC(=O)Nc1cc(C)nc2ccccc12`, the z-score turned out to be 0.301.

In turn, `CCCCNC(=S)Nc1ccc([N+](=O)[O-])cc1` gave a z-score of 2.

In turn, `CN1CCN(CCNC(=O)Nc2ccccc2C(F)(F)F)CC1` showed a z-score of -0.464.

With `Cc1ccccc1Cn1c(=N)n(CC(=O)c2ccc([N+](=O)[O-])cc2)c2ccccc21`, the z-score is 0.33.

As for `CCCCN(C)C1=CC2=CC(=C(C#N)C#N)CCC2CC1` (stereo not drawn), the z-score was 5.11 (active).

On to `COc1ccc(C(=O)NC(=S)NC(C)(C)C)cc1Br`, for which the z-score was 0.436.

In turn, `Cc1c(CCOC(=O)C2C3CC4CC(C3)CC2C4)sc[n+]1CC(=O)c1ccc(Br)cc1` (stereo not drawn) had a z-score of 2.48.

Consider `CCCCN(CCCC)CC(O)CN(c1cc([N+](=O)[O-])ccc1OC)S(=O)(=O)c1ccccc1` (stereo not drawn), for which the z-score was 0.91.

With `Cc1noc(C)c1S(=O)(=O)N1CCCC(C(=O)N2CCC(C)CC2)C1` (stereo not drawn), the z-score was found to be 1.01.

Regarding `O=C(NCCN1CCCC1)c1ccc(CS(=O)(=O)c2c(Cl)cccc2Cl)o1`, the z-score amounted to -0.063.

In turn, `Cc1cc(NC(c2ccc(Cl)cc2)c2ccc3cccnc3c2O)no1` (stereo not drawn) yielded a z-score of 1.61.

With `CCCn1c(O)c(CN2CCCCC2)c(C)c(C#N)c1=O`, the z-score is -0.183.

In turn, `O=C(NNC(=O)C1CC1c1ccccc1)Nc1cccc(Cl)c1` (stereo not drawn) displayed a z-score of -0.494.

`COc1ccc(OC)c(N(CC(=O)Nc2ccc3c(c2)OCO3)S(=O)(=O)c2ccccc2)c1` came in with a z-score of -0.348.

On to `Cc1cccc(CSc2ncc(CO)n2C)c1`, for which the z-score was 0.12.

The compound `N#CCN1C(=S)N=C(Nc2cccc(Cl)c2)C12CCCCC2` displayed a z-score of 2.57.

`Cc1ccc(S(=O)(=O)N2CCCCC2)cc1NC(=O)CSc1ccc2c(c1)OCCO2` displayed a z-score of -0.361.

Turning to `O=C(C[n+]1cc(-c2ccccc2)n2c1CCC2)OCc1ccccc1`, the z-score is 5.17 (active).

`COc1ccc(-c2noc(CCC(=O)NC3CCN(Cc4ccccc4)CC3)n2)cc1` gave a z-score of 0.924.

`CCCn1c(C)cc(/C=C(\C#N)C(=O)OCC(=O)Nc2ccc(OC)c(Cl)c2)c1C` gave a z-score of -0.243.

Values taken from PubChem BioAssay AID488969 (Vanderbilt High Throughput Screening Facility, 2010).
